PAX8 reporter = lowers PAX8-driven luciferase in RMG-I cells | inhibition, % at 12.6 µM | 360,000 tested, 1.2% active | RMG-I TPO-luciferase reporter, SteadyGlo, 24 h;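 active = mean replicate inhibition at least 60% with every replicate also reaching 60%; inconclusive = only one of the two criteria is met; inactive = mean below 60% and not all replicates reaching 60%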;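 also: luciferase light reporting Pax8 driven TPO promoter activity; plate controls were median of neutral control wells for no effect and mitoxantrone controls for full effect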
Beta apoptosis = beta cell apoptosis inhibition; INS-1E cytokine-induced death, ATP luminescence, 48 h; percent of positive-control rescue, neutral wells zero; protection from apoptosis, % (test concentration not listed); 300,000 tested, 0.8% active;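 active = Every replicate reaches about 75%, or at least half do and their mean reaches it too, limit read from the data; inconclusive = At least half of replicates reach the limit but their mean does not; inactive = Under half of replicates reach the limit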;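 also: 0% = cytokine-treated negative control wells and 100% = positive control rescue; higher means more ATP so stronger rescue from cytokine killing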
Shn3 inh set2 = reduces Shn3 3'UTR luciferase signal in osteoblasts | Clone20 osteoblast Shn3 3'UTR firefly luciferase, 24 h | inhibition, % at 12.5 µM | 360,000 tested, 0.52% active;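 active = mean inhibition of at least 75% with every replicate also reaching 75%; inconclusive = mean inhibition at least 75% but some replicate below; inactive = mean inhibition below 75%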;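 also: 0% = median of neutral control wells and 100% = pilot-screen positive control compound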
CSC inhib = blocks cancer stem cells. 300,000 tested, 1.1% active. cancer stem cell-like cells viability, luminescence. inhibition, % at 7.5 µM. AID 2717; in the data active = inhibition above about 75%; inconclusive = no clear call, values can overlap the other calls; tested in HMLE shEcad cells
Gli-Sufu antag = antagonists of Gli-Sufu signaling | Sufu-KO-LIGHT fibroblasts, Gli luciferase reporter luminescence | 340,000 tested, 0.74% active | AID 588413 | inhibition, % at 5 µM;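 active = inhibition above about 55%, limit read from the data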;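 also: 0% = DMSO-treated cells and 100% = wells with medium but no cells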
Mdm2-MdmX inh = inhibitors of human Mdm2/MdmX interaction | O15151+Q00987 | SaOS-2 split-luciferase Mdm2/MdmX complementation, luminescence | inhibition, % at 8 µM | 330,000 tested, 3% active;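 active = inhibition of at least 50% at 8 µM in the primary screen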
Target sequence (O15151 whole entry, looked up): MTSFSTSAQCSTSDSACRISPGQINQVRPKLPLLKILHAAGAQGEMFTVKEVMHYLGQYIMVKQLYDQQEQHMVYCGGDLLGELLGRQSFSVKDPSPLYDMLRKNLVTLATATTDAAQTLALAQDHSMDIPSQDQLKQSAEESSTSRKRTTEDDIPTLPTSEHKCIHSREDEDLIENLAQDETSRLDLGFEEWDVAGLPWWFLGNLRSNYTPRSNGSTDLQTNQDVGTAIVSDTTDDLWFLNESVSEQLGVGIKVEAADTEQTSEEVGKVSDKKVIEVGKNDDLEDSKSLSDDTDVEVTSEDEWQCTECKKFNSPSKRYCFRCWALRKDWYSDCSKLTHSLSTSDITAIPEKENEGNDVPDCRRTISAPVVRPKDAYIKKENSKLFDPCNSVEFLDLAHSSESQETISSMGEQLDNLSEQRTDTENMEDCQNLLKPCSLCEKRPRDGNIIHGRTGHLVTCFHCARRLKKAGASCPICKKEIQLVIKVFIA
Target sequence (Q00987 whole entry, looked up): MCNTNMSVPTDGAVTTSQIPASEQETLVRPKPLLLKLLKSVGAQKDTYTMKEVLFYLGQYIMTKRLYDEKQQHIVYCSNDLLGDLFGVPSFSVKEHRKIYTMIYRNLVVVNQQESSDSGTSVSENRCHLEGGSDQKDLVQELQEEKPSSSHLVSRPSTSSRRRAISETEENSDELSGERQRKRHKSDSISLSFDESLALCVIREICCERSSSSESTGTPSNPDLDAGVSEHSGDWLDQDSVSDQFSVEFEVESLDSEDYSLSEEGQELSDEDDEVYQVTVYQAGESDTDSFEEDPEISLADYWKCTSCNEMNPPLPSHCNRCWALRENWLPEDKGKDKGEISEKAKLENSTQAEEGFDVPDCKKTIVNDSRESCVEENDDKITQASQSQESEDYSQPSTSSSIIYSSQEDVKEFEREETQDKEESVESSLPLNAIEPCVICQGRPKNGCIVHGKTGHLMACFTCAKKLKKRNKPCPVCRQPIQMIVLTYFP
Mdm2 MdmX conf = human Mdm2/MdmX binding inhibition, confirmed | inhibition, % at 8 µM | shares compounds with Mdm2-MdmX inh | luminescent assay | 10,000 tested, 55% active; in the data active = inhibition above about 40%
Full FLuc ctr = full-length luciferase inhibition in Mdm2/MdmX counter-screen; AID 504607; shares compounds with Mdm2-MdmX inh; SaOS-2 full-length luciferase counterscreen, luminescence; inhibition, % at 8 µM; 6,200 tested, 77% active;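 active = mean inhibition at 8 µM reaching about 37%, which flags the compound as non-specific, limit read from the data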;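 also: p53-null SaOS-2 cells with luciferase driven by a doxycycline-inducible promoter; compound on cells about two nights before reading with doxycycline added after day one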
Starred values were filed as active, the others as inactive; ? = inconclusive; . = not tested or not shown. This is a sample that favours compounds with a hit; in the whole collection about 4% have one here.

SMILES	PAX8 reporter	Beta apoptosis	Shn3 inh set2	CSC inhib	Gli-Sufu antag	Mdm2-MdmX inh	Mdm2 MdmX conf	others
COc1ccc(C(=O)Nc2cccc3c2CCCC3)cc1	5	4	-18	48	41	51*	35	Full FLuc ctr=74*
O=C(Cc1ccccc1)NS(=O)(=O)c1ccc(N=NN2CCOCC2)cc1	1	-4	8	1	-6	87*	-14
C=C1C(=O)C=C2CN(C(=O)c3ccccc3)[C@@](Cc3ccc(F)cc3)(C(=O)OC)[C@@H]12	.	113*	95*	-2	62*	100*	100*	Full FLuc ctr=1
CN(C)C(=O)C[C@H]1CC[C@@H]2[C@H](COC[C@H](O)CN2S(=O)(=O)c2ccccc2Cl)O1	-4	.	.	.	.	.	.
COc1ccc(OC)c(Nc2cc(C)nc3ccc(C)cc23)c1	30	6	46	44	0	68*	58*	Full FLuc ctr=48*
Cc1c(-c2cccc(Cl)c2)nc2ccccc2c1C(=O)OC/C(O)=C(\C#N)c1nc2ccccc2[nH]1	36	97*	-48	98*	-20	70*	11
NCC(O)COCCC12CC3CC(CC(C3)C1)C2 (stereo unspecified)	.	-2	3	-13	0	13	.
CCN(CC)CCN1c2ccccc2Sc2ccccc21	20	1	18	7	10	19	.
CNC[C@H]1Oc2c(NC(=O)c3cnccn3)cccc2C(=O)N([C@@H](C)CO)C[C@H]1C	-4	.	.	.	.	.	.
CCOC(=O)c1cccc(NC(=O)c2ccc(NC(=O)c3ccco3)cc2)c1	-1	2	13	-7	7	73*	13
Cc1cc(S(=O)(=O)N2CCN=C2c2ccccc2)ccc1F	.	-3	14	-5	0	4	.
C[C@@H]1CN([C@@H](C)CO)C(=O)c2cccc(NC(=O)Nc3ccc(F)cc3)c2O[C@H]1CN(C)Cc1ccc(C(=O)O)cc1	-11	.	.	.	.	.	.
Cc1ccc(-n2ncc(C(=O)Nc3cc(Cl)ccc3C)c2C2CCNCC2)cc1C	21	12	2	20	37	66*	38	Full FLuc ctr=72*
Cn1c(/C=C/c2ccc(Cl)cc2Cl)c([N+](=O)[O-])c(=O)n(C)c1=O	45	2	?	28	7	100*	76*	Full FLuc ctr=11
COc1ccc(S(=O)(=O)Nc2ccc3c(c2)C(=O)N([C@H](C)CO)C[C@H](C)[C@@H](CN(C)Cc2ccc(C(F)(F)F)cc2)OCCCC[C@@H](C)O3)cc1	29	.	.	.	.	.	.
CC(C)(C)c1ccc(C(=O)NNC(=S)NC(=O)c2cccnc2)cc1	-103	62	64	25	-6	34	.
CCCN1C[C@@H](C)[C@@H](OC)CN(C)C(=O)c2ccc(NC(=O)C3CCOCC3)cc2OC[C@@H]1C	2	.	.	.	.	.	.
CCCCCCCCCCn1c2c(c(=N)c3c1CCC3)CCC2	.	118*	71	91*	92*	98*	95*	Full FLuc ctr=6
Cc1nc2ccccn2c1-c1csc(Nc2ccc(C(=O)O)cc2)n1	9	20	9	56	5	53*	54*	Full FLuc ctr=63*
O=C(Nc1ccc(NC(=O)c2sc3ccccc3c2Cl)cc1Cl)c1ccco1	.	1	12	8	6	89*	23
COc1cc(C(CCN2CCCC2)c2c(OC)cc(OC)c3c(C)cc(=O)oc23)cc(OC)c1OC (stereo unspecified)	2	-3	3	-15	24	15	.
COc1ccc(S(=O)(=O)N(C)C[C@@H]2Oc3ccc(N(C)C)cc3C(=O)N([C@@H](C)CO)C[C@H]2C)cc1	5	.	.	.	.	.	.
CN(C)c1ccc(C2CNC(c3ccc(Cl)c([N+](=O)[O-])c3)c3[nH]c4ccccc4c32)cc1 (stereo unspecified)	-8	7	.	.	3	54*	29	Full FLuc ctr=62*
C[C@@H]1CN([C@H](C)CO)S(=O)(=O)c2ccc(-c3cccc(C#N)c3)cc2O[C@@H]1CN(C)C(=O)c1ccncc1	0	.	.	.	.	.	.
CN(C)c1ccc2c(c1)OC(N)=C(C#N)C2c1cccc(F)c1 (stereo unspecified)	.	32	19	.	52	65*	62*	Full FLuc ctr=97*
SMILES	PAX8 reporter	Beta apoptosis	Shn3 inh set2	CSC inhib	Gli-Sufu antag	Mdm2-MdmX inh	Mdm2 MdmX conf	others
O=C(Nc1ccc(Oc2ccccc2)nc1)C1CCN(Cc2ccco2)CC1	3	2	10	-11	9	-10	.
CCOC(=O)CS(=O)(=O)c1nc(-c2ccc(F)cc2)cc(C(F)(F)F)n1	.	.	97*	99*	-6	100*	98*	Full FLuc ctr=51*
CC1CCc2nc(NC(=O)c3ccc(S(=O)(=O)N4CCCc5ccccc54)cc3)sc2C1 (stereo unspecified)	.	18	82	5	2	58*	12
O=Nc1c2cc3ccccc3[nH]c-2c2ccccc12	-33	.	10	.	-100	.	.
Nc1ccc(C(=O)OCCCc2nc3cc4ccccc4cc3[nH]2)cc1	7	-1	3	17	-4	65*	22	Full FLuc ctr=94*
Oc1ccc(Br)cc1-c1nc2cnccn2c1NC1CCCCC1	.	2	-9	27	10	28	.
CCC(C)(C)c1ccc(OCCCC[n+]2cccc(C)c2C)c(C(C)(C)CC)c1	98*	117*	.	135*	85*	100*	98*	Full FLuc ctr=53*
O=C1C=C(c2cccc(Cl)c2O)C[C@@H](c2ccc(Cl)cc2)C1	-13	-1	-12	33	0	1	.
Cc1ccc(/C(N)=N/OC(=O)c2cccc(Cn3cc(C(F)(F)F)ccc3=O)c2)cc1	1	99*	1	7	-1	89*	50*	Full FLuc ctr=76*
O=C(Nc1ccc(Cl)cc1)N[C@@H]1CC[C@@H](CCNC(=O)c2ccccc2F)O[C@@H]1CO	7	.	.	.	.	.	.
CNC[C@@H]1Oc2c(NC(=O)Nc3ccc(OC)cc3)cccc2C(=O)N([C@H](C)CO)C[C@@H]1C	0	.	.	.	.	.	.
O=C(Cn1ncc(Cl)c(Cl)c1=O)NC1CCCCC1	54	-9	64	.	3	100*	76*	Full FLuc ctr=56*
Oc1ccc(Br)cc1-c1ccnn1-c1ccccc1	-10	5	-8	69	29	64*	57*	Full FLuc ctr=50*
O=C(NNc1cccc(Cl)n1)c1ccc(Cl)cc1Cl	.	-5	-30	-16	-20	-25	.
CN1CCN(C(=O)C[C@H]2C=C[C@H](NC(=O)Cc3ccccn3)[C@H](CO)O2)CC1	-8	.	.	.	.	.	.
C=CS(=O)(=O)c1ccc(Oc2ccc(S(=O)(=O)C=C)cc2)cc1	98*	106*	96*	-10	6	100*	100*	Full FLuc ctr=1
CC=Cc1ccc2n(c1=O)C[C@H]1[C@H](CO)[C@@H](C(=O)NCc3ccccn3)[C@@H]2N1CC1CC1 (mixture of isomers)	-4	.	.	.	.	.	.

Compound activity: PubChem, several laboratories
